NPSR antagonist = antagonists of human neuropeptide S receptor cAMP signaling | CHO-NPSR cells, cAMP TR-FRET, antagonist mode | Potency, µM (highest dose often 38.3 µM), inactives show at the highest dose activity change, negative = inhibition, most hits filed as inhibitors | AID 1461 | 220,000 compounds, 1% hits | Q6W5P4; also: potency is read from the fitted curve at half-maximal effect; nearly all actives have a fitted effect of over 50% in size
Target sequence (Q6W5P4 whole entry, looked up): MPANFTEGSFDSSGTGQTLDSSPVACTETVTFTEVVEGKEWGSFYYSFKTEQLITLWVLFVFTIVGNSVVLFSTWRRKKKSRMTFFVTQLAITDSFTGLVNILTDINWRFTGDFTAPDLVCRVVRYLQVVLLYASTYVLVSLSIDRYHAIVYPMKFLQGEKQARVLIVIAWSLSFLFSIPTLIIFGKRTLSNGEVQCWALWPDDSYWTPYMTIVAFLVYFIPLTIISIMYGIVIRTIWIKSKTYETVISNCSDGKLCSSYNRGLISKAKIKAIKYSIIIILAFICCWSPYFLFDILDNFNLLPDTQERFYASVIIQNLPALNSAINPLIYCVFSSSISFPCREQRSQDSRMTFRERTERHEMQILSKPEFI
Sfp PPTase inh = blocks B. subtilis Sfp PPTase activity; Biochemical Sfp PPTase activity, qHTS; Potency, µM, for inactives: largest response in the series, negative = inhibition, most hits filed as inhibitors; 310,000 compounds, 3.5% hits; AID 1490;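 also: the enzyme is Sfp with the accession as filed and its product quenches rhodamine fluorescence; potency is read from the fitted curve at half-maximal effect; 0% = enzyme reaction without inhibitor and -100% = no enzyme wells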
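Buffer: 50 mM Hepes-Na pH 7.6, 10 mM MgCl2, 0.01% Nonidet P-40, 0.01% BSA. Enzyme 15 nM, pre-exposed to compound 15 min; substrates then added and fluorescence change tracked over 30 min.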
KDM4E inh = JMJD2E (human) inhibition; JMJD2E catalytic domain, FDH-coupled NADH fluorescence (FDH is formaldehyde dehydrogenase); 230,000 compounds, 1.6% hits; Potency, µM (series often up to 57.1 µM), for inactives: at the top dose activity change, negative = inhibition, hits mostly inhibitors; AID 2147; B2RXH2; active = well fitted inhibition curve with a large enough effect, not every such curve was filed as active; inconclusive = small, poorly fitted or top-dose-only effect, or another doubt; inactive = no such curve, though single readings can be large or run the other way;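 also: potency is read from the fitted curve at half-maximal effect; 0% = wells with enzyme and -100% = buffer wells without enzyme; nearly all actives have a fitted effect of over 50% in size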
FBPA coupling cs = inhibits coupling enzyme system, counter-screen for aldolase hits; coupling enzyme system counterscreen, AmpLite Red fluorescence; activity change, negative = inhibition, % at 58.2 µM, hits read low; 290,000 compounds, 0.67% hits; AID 2472; in the data active = activity change below about -30%
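Fluorescence at 525 nm excitation and 598 nm emission measured inhibition of the coupled detection system without aldolase. Compounds (at 57.5 uM final) were preincubated 10 min at room temperature with coupling enzyme reagent before a 20 min substrate/AmpLite Red step.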
ALDH1A1 block = ALDH1A1 (human) enzyme inhibition | Purified ALDH1A1, NADH fluorescence, propionaldehyde substrate | AID 1030 | 220,000 compounds, 7.3% hits | Potency, µM (titrated, usually from 75.3 µM), without a hit: at the top dose activity, negative = inhibition, hits mostly inhibitors | P00352; active = well fitted inhibition curve with a large enough effect, not every such curve was filed as active; inconclusive = small, poorly fitted or top-dose-only effect, or another doubt; inactive = no such curve, though single readings can be large or run the other way;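 also: potency is read from the fitted curve at half-maximal effect; plate controls were no enzyme wells and a reference inhibitor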
RGS12 GoLoco inh = blocks human Gai1 binding to RGS12 GoLoco peptide, red readout; AID 880; Potency, µM (series often up to 61.6 µM), without a hit: top-dose activity, negative = inhibition, most hits filed as inhibitors; Gai1:RGS12 GoLoco peptide FP, rhodamine, 10 min; 230,000 compounds, 0.44% hits; P63096; active = well fitted inhibition curve with a large enough effect, not every such curve was filed as active; inactive = no such curve, though single readings can be large or run the other way; also: potency is read from the fitted curve at half-maximal effect; nearly all actives have a fitted effect of over 30% in size
Target sequence (P63096 whole entry, looked up): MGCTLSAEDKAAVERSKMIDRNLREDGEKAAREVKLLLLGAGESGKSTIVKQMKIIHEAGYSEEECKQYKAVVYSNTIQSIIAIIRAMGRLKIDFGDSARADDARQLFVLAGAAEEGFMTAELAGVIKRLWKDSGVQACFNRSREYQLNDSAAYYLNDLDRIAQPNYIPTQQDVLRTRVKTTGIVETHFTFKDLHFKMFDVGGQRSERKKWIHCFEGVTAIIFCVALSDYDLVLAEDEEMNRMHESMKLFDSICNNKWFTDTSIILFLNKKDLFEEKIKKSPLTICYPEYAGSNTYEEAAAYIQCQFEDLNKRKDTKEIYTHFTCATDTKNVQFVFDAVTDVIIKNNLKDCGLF
* marks the source's active call; other numbers are inactive results; i = inactive; ? = inconclusive; · = not tested or not shown; ! = not active in a repeat; [ ] = dose if it differs, or a comment. Compounds with a hit are over-represented: about 8.5% of the library has one in this group of screens. Unless noted, calls follow the shape of the dose curve; as a rule, active = well fitted curve in the direction sought with a large enough effect; inconclusive = small, poorly fitted or top-dose-only effect, or another doubt; inactive = no such curve, though single readings can be large; an effect the other way counts as inactive or inconclusive. Unless noted, % is scaled to controls: 0 for no effect and ±100 for the full control effect.

SMILES | NPSR antagonist | Sfp PPTase inh | KDM4E inh | FBPA coupling cs | ALDH1A1 block | RGS12 GoLoco inh
O=S1(=O)c2cccc3cccc(c23)N1CCBr | · | 13% | · | -7 | · | ·
CC(=O)Oc1c(C)cc(O)c2ccccc12 | 10%[46.1 µM] | 11% | ? | -32* | -1% | 7%
COCCN(Cc1cc2cc(C)ccc2[nH]c1=O)S(=O)(=O)c1ccc(Cl)cc1 | · | 21% | · | -1 | · | ·
COc1ccc(C2=NS(=O)(=O)N(C)C(C(=O)NCc3ccc4c(c3)OCO4)=C2)cc1OC | · | 6% | · | 1 | · | ·
CCCCn1c(=O)cc(O)c2ccccc21 | -7%[46.1 µM] | -1% | -26% | 1 | ? | 7%
Cc1ccc(S(=O)(=O)/N=C(/c2ccccc2)N2CCOCC2)cc1 | -1% | 6% | -7% | -2 | 0% | -8%
CCOC(=O)c1c(C)oc2c1c(C(c1ccccc1)N1CCOCC1)c(O)c1ccccc12 (stereo unspecified) | ? | 6% | 10% | -42* | 3.5µM* | 1%
N#Cc1sc2nc(-c3ccccc3)cc(-c3ccco3)c2c1N | -1%[46.1 µM] | 79µM* | ? | -21 | -9% | 23%
CCOC(=O)c1ccc(NS(=O)(=O)c2c(C)nc3sccn3c2=O)cc1 | · | 11% | · | -1 | · | ·
CCNc1nc(NC(C)C)nc(N(C#N)C(C)C(=O)N(CC)CC)n1 (stereo unspecified) | -1% | -9% | -7% | 2 | · | -2%
CC(=O)NNC(=S)NC(=O)c1cccc([N+](=O)[O-])c1 | 7% | 11µM* | -13% | 1 | 8.9µM* | -5%
COc1ccc(S(=O)(=O)Nc2c(C(=O)O)[nH]c3ccc(OC)cc23)c(OC)c1 | · | 25µM* | · | 5 | · | ·
Oc1ccc(-c2csc(Nc3cccc4ccccc34)n2)cc1O | · | 50µM* | · | -7 | · | ·
Cc1cccc(C)c1NC(=S)N(CCN(C)C)C(C)c1cccnc1 (stereo unspecified) | -15% | 79µM* | -25% | 0 | -6% | -8%
Cc1[nH]c2ccccc2c1C(c1ccccn1)N1CCC(C(N)=O)CC1 (stereo unspecified) | -2%[46.1 µM] | 63µM* | ? | -4 | ? | -3%
CCCOC(=O)c1ccc(O)cc1 | · | -1% | · | · | 10µM*! | -1%
COc1ccc(C(=O)C[N+]2(C)CCOCC2)cc1 | -19%[46.1 µM] | -7% | -1% | 3 | -14% | 7.1µM*
CCN(Cc1ccncc1)Cc1nc(Cc2ccccc2Cl)no1 | -4% | 20% | 6% | 3 | -1% | 16%
CCN(CC)S(=O)(=O)c1ccc(-c2nnc(SCC(=O)Nc3cc(OC)cc(OC)c3)o2)cc1 | -4%[46.1 µM] | 5% | 1% | -1 | 13µM* | 6%
CCCCN=C1NN=C(c2cccc([N+](=O)[O-])c2)CS1 | -8% | 2% | -9% | -2 | ? | -6%
CC1(C)C(=O)Nc2ccccc2N1C(=O)COC(=O)C1CCCCC1 | -8%[46.1 µM] | 14% | 3% | 0 | ? | 1%
Cc1nc(SCC(=O)Nc2nnc(C(C)C)s2)n[nH]1 | · | 9% | · | 0 | · | ·
Cc1cccc(NC(=S)NNC(=O)c2ccccc2OC(F)F)c1 | -21%[46.1 µM] | -5% | -4% | 1 | 9.5µM* | -10%
O=C(CN(Cc1cccs1)C(=O)CNS(=O)(=O)c1ccccc1)NCc1ccco1 | -10%[46.1 µM] | 7% | 5% | 1 | 20µM* | -1%
O=C1C2C3C=CC(C3)C2C(=O)N1c1cccc2ccccc12 (stereo unspecified) | · | 2% | · | 3 | · | ·
SMILES | NPSR antagonist | Sfp PPTase inh | KDM4E inh | FBPA coupling cs | ALDH1A1 block | RGS12 GoLoco inh
COc1ccc(C(=S)N2CCN(C)CC2)cc1 | ? | 25µM* | 0% | 4 | -10% | 2%
CCOc1ccccc1N1CCN(c2nc(N)c(C#N)c(CC#N)c2C#N)CC1 | -14%[46.1 µM] | 16µM* | ? | -9 | 20µM* | 102%
CC1=NN(C(N)=S)C(=O)C1N=Nc1cccc(C(=O)O)c1 (stereo unspecified) | · | 45µM* | · | 2 | · | ·
CCc1ccccc1NC(=O)CSc1nc(-c2ccccc2)nn1C(=O)c1cccc([N+](=O)[O-])c1 | -5%[46.1 µM] | 13% | 3% | -1 | -3% | 11%
O=C(COc1ccccc1)Nc1ccncc1Cl | · | 14% | · | · | · | ·
O=C(NCc1ccc2[nH]c3c(c2c1)CCCC3)N1CCOCC1 | -11%[46.1 µM] | -18% | ? | -53* | ? | 4%
CCOc1ccc(C(=O)NC(=S)Nc2ccccc2N2CCOCC2)cc1Br | -24% | -5% | -1% | -4 | 4µM* | -6%
CN(C)c1ccc(C(=O)/C=C/c2ccc(Br)cc2)cc1 | 2% | -15% | 12% | -4 | 2% | -4%
COc1ccc(CNC(=O)c2ccc(CS(=O)(=O)c3ccc(Br)cc3)o2)cc1 | · | 3% | · | -2 | · | ·
CN1N=C2c3ccccc3CCC2C1c1ccc(Cl)cc1 (stereo unspecified) | -7% | 15% | ? | 4 | ? | -5%
O=C(O)CC/C(=N/NC(=O)CNC(=O)c1ccc2c(c1)OCCO2)c1ccccc1 | · | 5% | · | 7 | · | ·
C=CCC1(N(C(C)=O)c2ccccc2)CCCCC1 | -36% | 17% | 3% | -1 | ? | -6%
O=C1[C@H]2[C@H]3[C@H](O)[C@H](O)C/C(=N/OCc4ccccc4)[C@@H]3CC[C@@H]2C(=O)N1C1CCCCC1 | · | -6% | · | 4 | 5%[13.5 µM] | ·
COC(=O)[C@H](COC(C)(C)C)NC(=O)O[C@H]1C(=O)c2ccc(OC)cc2O[C@@H]1c1ccc2c(c1)OCO2 | · | -7% | 1% | 2 | 6% | 1%
C[C@H](NC(=O)[C@@H](N)Cc1ccc(O)cc1)C(=O)NCC(=O)N[C@H]1CSSC[C@@H](C(=O)O)NC(=O)[C@H](CO)NC(=O)[C@H]([C@@H](C)O)NC(=O)[C@H](Cc2ccccc2)NC(=O)[C@H]([C@@H](C)O)NC(=O)[C@H](CCCCN)NC(=O)[C@H](Cc2c[nH]c3ccccc23)NC(=O)[C@H](Cc2ccccc2)NC(=O)[C@H](Cc2ccccc2)NC(=O)[C@H](CC(N)=O)NC(=O)[C@H](CCCCN)NC1=O | · | 1% | · | 1 | · | ·
COc1ccc(N(CC(=O)NCc2ccccc2C)S(=O)(=O)c2ccccc2[N+](=O)[O-])c(OC)c1 | ? | 13% | 1% | -3 | 13% | 6%
COc1ccc(C2NC(=S)NC3=C2CCCC3=C2SCCS2)cc1 (stereo unspecified) | -53% | 16% | -8% | 5 | ? | 80%
COc1ccccc1C(=O)Nc1cc2c(cc1C(=O)O)OCCCO2 | · | 31% | · | 5 | · | ·
Cc1ccccc1NC(=S)Nn1cnnc1 | · | 22µM* | · | · | · | ·
COC(=O)c1ccc2c(c1)C(C)(C)C(/C=C/c1ccccc1O)=[N+]2C | -11%[46.1 µM] | 11µM* | ? | 6 | ? | i
O=C(C1=C[C@H](c2ccc(C(F)(F)F)cc2)C[C@H](OCc2ccc(CO)cc2)O1)N1CCCCCCC1 | ? | 3% | -20% | -1 | ? | 3%
COc1cc(C(=O)N2CCN(Cc3ccccn3)CC2)cc(OC)c1OC | · | 35µM* | · | -1 | · | ·
CCOc1ccc(NC(=O)C2CCC(N3C(=O)C4CC=CCC4C3=O)CC2)cc1 (stereo unspecified) | 8%[46.1 µM] | -7% | 7% | 0 | 4µM* | 8%
CCSc1nnc(NC(=O)c2ccc3ccccc3n2)s1 | 7.9µM* | ? | -3% | -26 | ? | 14%
